EPAC1 agonist: activates human EPAC1 exchange factor | O95398 | EPAC1 agonist qHTS, biochemical assay; response scale: 100% = response to 6.5 mM cAMP | Potency, µM (top dose mostly 154 µM), actives largely listed as activators | hit rate 0.073% among 360,000; note: nearly all actives have a fitted effect of over 60% in size
Target sequence (O95398 whole entry, looked up): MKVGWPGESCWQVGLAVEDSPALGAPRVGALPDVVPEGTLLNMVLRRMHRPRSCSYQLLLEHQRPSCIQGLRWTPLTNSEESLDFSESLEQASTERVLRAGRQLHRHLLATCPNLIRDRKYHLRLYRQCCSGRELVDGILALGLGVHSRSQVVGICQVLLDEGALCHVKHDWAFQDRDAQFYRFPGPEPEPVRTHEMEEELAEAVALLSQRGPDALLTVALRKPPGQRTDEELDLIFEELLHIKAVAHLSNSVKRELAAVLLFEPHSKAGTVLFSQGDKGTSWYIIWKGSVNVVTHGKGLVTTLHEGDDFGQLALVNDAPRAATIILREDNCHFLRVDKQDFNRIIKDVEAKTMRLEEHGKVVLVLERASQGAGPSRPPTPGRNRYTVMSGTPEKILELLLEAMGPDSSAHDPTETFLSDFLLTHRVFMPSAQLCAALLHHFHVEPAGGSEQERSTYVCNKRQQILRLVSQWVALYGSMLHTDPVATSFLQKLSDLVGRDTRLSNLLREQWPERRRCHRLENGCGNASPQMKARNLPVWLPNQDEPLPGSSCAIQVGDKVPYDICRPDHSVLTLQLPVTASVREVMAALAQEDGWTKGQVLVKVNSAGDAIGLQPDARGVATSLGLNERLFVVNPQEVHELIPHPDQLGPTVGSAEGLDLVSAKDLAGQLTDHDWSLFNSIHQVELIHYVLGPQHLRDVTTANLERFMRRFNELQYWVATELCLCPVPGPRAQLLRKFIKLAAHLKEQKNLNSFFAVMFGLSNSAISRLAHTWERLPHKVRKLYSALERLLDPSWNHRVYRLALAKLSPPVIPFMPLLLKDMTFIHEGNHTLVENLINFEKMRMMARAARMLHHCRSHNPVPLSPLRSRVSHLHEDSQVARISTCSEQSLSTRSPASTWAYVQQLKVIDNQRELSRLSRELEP
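Nucleotide exchange assay: 100 nM EPAC1 with 250 nM Rap1B loaded with BODIPY-GDP and 50 uM GDP, room temperature. Fluorescence (480/540 nm) read every 5 min for 30 min; signal change normalized to 6.5 mM cAMP as full agonist.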
B2AR arrestin: agonists driving beta-arrestin recruitment to human beta2-adrenergic receptor; hit rate 0.02% among 330,000; AID 492947; Potency, µM (titrated, usually from 46.1 µM), hits mostly activators; beta-arrestin recruitment to beta2AR, cell-based reporter; note: nearly all actives have a fitted effect of over 65% in size
EPAC2 ag: agonists of human EPAC2 (RAPGEF4); AID 720711; Potency, µM (series often up to 154 µM), most hits filed as activators; Q8WZA2; hit rate 0.079% among 360,000; EPAC2 activation, biochemical qHTS; response scale: 100% = 6.5 mM cAMP response; note: nearly all actives have a fitted effect of over 50% in size
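In this primary screen, activation is scored as increased exchange of BODIPY-GDP from Rap1B by 100 nM EPAC2, with 50 uM GDP as competitor. Signal is normalized to the 6.5 mM cAMP agonist control.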
EPAC2 antagonist: antagonists of human EPAC2. Q8WZA2. AID 720708. hit rate 0.18% among 360,000. EPAC2 GEF exchange of Rap1B-BODIPY-GDP, fluorescence. Potency, µM (top dose mostly 114 µM), usual class: inhibitors; note: nearly all actives have a fitted effect of over 45% in size
EPAC1 antagonist: EPAC1 (human) antagonism. EPAC1 GEF assay, Rap1b-BODIPY-GDP exchange fluorescence. Potency, µM (top dose mostly 115 µM), actives largely listed as inhibitors. hit rate 0.14% among 360,000; note: nearly all actives have a fitted effect of over 50% in size
Large screens that a line does not name were inactive. A selection: hits, their analogues and other compounds. The true share with any hit is near 0.4%. Calls come from the whole dose curve; as a rule, active = well fitted curve in the direction sought with a large enough effect; inconclusive = small, poorly fitted or top-dose-only effect, or another doubt; inactive = no such curve, though single readings can be large; an effect the other way counts as inactive or inconclusive.

CN1/C(=C/C=N/n2cnnc2)C(C)(C)c2ccccc21	none
COC(=O)c1cc(C#N)c(N(C)Cc2ccccc2)nc1C	none
COc1ccc2oc(C(=O)Nc3ccc(N4CCOCC4)cc3)c(C)c2c1	EPAC1 agonist 63.1µM, EPAC1 antagonist inconclusive
Cc1c(O)nc(SCC(=O)Nc2ccc3c4c(cccc24)CC3)n(-c2ccccc2)c1=O	none
Cc1nn(CC(=O)c2ccc3c(c2)OCCO3)c(=O)c(C#N)c1C	EPAC2 antagonist inconclusive
O=C(C[C@@H]1C/C=C\C[C@H](Cc2ccc(F)cc2)C(=O)OC[C@H]2CCCN2C1=O)N[C@H](CO)Cc1ccccc1	none
CCOc1cccc(CNc2ccc(O)cc2)c1OCc1ccc(Cl)cc1	B2AR arrestin inconclusive, EPAC2 antagonist 35µM, EPAC1 antagonist 25µM
CCSc1nnc(-c2ccncc2)o1	none
COC(=O)[C@@H](NS(=O)(=O)c1ccc(F)cc1Br)C(C)C	none (no result: B2AR arrestin)
COc1ccc(-c2csc(C(C)(O)c3cccc(F)c3)n2)cn1 (stereo unspecified)	none (no result: B2AR arrestin)
CCCC[C@@H]1C[C@H]1[C@@H](NC(=O)c1ccco1)c1ccc(Cl)cc1	EPAC2 antagonist 8.91µM
CCOc1cc(/C=C2\SC(=Nc3ccc(CC)cc3)NC2=O)ccc1OCC(=O)O	EPAC1 agonist inconclusive, EPAC1 antagonist 35.5µM
CCN(CC)c1nc(N)c2c(N)n(-c3ccccc3C)c(=S)c(C#N)c2c1C#N	EPAC1 antagonist 89µM
CCOc1ccccc1CNc1ccc(O)cc1	EPAC1 antagonist 4.5µM
Cc1ccc(CNC(=O)c2cccc3c2C(=O)c2ccc(N4CCCCC4)cc2S3(=O)=O)cc1	EPAC1 agonist 10µM, EPAC2 ag 56µM
CCOC(=O)C(C(=O)Cc1ccccc1)c1ccccc1 (stereo unspecified)	none (no result: B2AR arrestin)
O=c1ccc2c(-c3ccccc3)c3ccc(O)cc3oc-2c1	EPAC1 agonist inconclusive
COC(=O)c1ccc(/C=C(\C#N)C(=O)NC(C)c2ccccc2)cc1 (stereo unspecified)	none
O=C(O)c1cc(Cl)ccc1-c1ccc(/C=C/c2cc(C(F)(F)F)[nH]c(=O)n2)o1	EPAC1 agonist 89µM, EPAC2 ag 100µM
COc1ccc(Cl)cc1NC(=O)CN(C)C(=O)CCNC(=O)c1ccccc1OC	none
CCC(C)n1c(=N)c(C#N)cc2c(=O)n3ccccc3nc21 (stereo unspecified)	EPAC2 ag 56µM
CSC1=NSC2=NC(=O)/C(=C/c3coc4ccc(O)cc4c3=O)C(=N)N12	EPAC1 agonist 79µM, EPAC2 ag 100µM
COc1ccccc1NC(=O)COC(=O)c1ccc([N+](=O)[O-])s1	EPAC2 antagonist inconclusive, EPAC1 antagonist 11µM
CN(Cc1cccs1)C(=O)C1CC(=O)N(Cc2ccccc2)C1 (stereo unspecified)	none
Cn1c(SCC(=O)Nc2cccc(Br)c2)nnc1-c1cc2ccccc2o1	none
CC(=O)c1ccc(N2C(=O)C3C(C2=O)C(C(=O)c2ccc(Cl)cc2)N2CCCC32)cc1 (stereo unspecified)	EPAC1 agonist inconclusive, EPAC2 ag 100µM
NS(=O)(=O)c1ccc(CCNc2nn3c(-c4cccc(OC(F)(F)F)c4)cnc3s2)cc1	none (no result: B2AR arrestin)
Cc1ccc(C)n1-c1cc([N+](=O)[O-])ccc1-n1ccnc1	none
COc1cc(/C=C2\C(=N)N3N=C(S(C)(=O)=O)SC3=NC2=O)cc(OC)c1OCCOc1ccccc1C	EPAC2 antagonist inconclusive, EPAC1 antagonist 50.1µM
Cc1cn([C@H]2C[C@H](O)[C@@H](CNC/C=C/c3ccccc3[N+](=O)[O-])O2)c(=O)[nH]c1=O	EPAC1 antagonist inconclusive (no result: B2AR arrestin)
COC(=O)C1=C(C)N(Cc2ccccc2)C(=NCc2ccc(OC)cc2)N[C@H]1c1ccc(Br)cc1	none (no result: EPAC1 agonist, EPAC2 ag, EPAC2 antagonist, EPAC1 antagonist)
Cc1cc2nc3c(=O)n(CCc4ccccc4)c(=O)[nH]c3nc2cc1N	EPAC1 agonist inconclusive, EPAC2 ag 100µM
Cc1ccc(NC(=O)CSC(C)c2nc3ccccc3c(=O)[nH]2)cc1 (stereo unspecified)	none
O=C(O)c1ccc(N2CCCCCC2)c(N2C(=O)c3ccccc3C2=O)c1	none
CCC(=O)N1CCc2cc(OC)c(OC)cc2C1COc1ccc(F)cc1 (stereo unspecified)	EPAC2 antagonist 14µM
CC(C)Cc1csc(NC(=O)c2ccc(F)cc2)c1C(=O)O	EPAC1 antagonist 35.5µM
Cc1cc2ccccn2c1C(=O)c1ccccc1F	EPAC2 antagonist 45µM
COc1cccc(CN2CC(O)=C(c3nc(-c4ccc(Cl)cc4)cs3)C2=N)c1	EPAC2 ag 6.31µM (no result: B2AR arrestin)
CCc1cc(=O)oc2cc(C)cc(OCC(=O)N[C@@H](CSCc3ccccc3)C(=O)O)c12	EPAC2 antagonist 56µM
CCCCC(CC)C(=O)Nc1ccc(Nc2ccccc2)cc1 (stereo unspecified)	EPAC1 agonist 63.1µM
O=C(COC(=O)c1ccc2ncsc2c1)NCc1ccccc1Cl	none
COCCCn1c(=O)/c(=C\c2ccccc2OC(C)C)s/c1=C(/C#N)C(=O)Nc1ccc(C(=O)O)cc1	EPAC1 agonist 112µM
COc1cccc(CNCCO)c1OCc1ccc(Cl)cc1	none
COc1ccc(NC(=O)Nc2c(O)ccc3ccccc23)cc1	none (no result: B2AR arrestin)
COC(=O)c1cc(Br)c(=O)n(CCc2ccc(F)cc2)c1	EPAC2 antagonist 28µM
COc1ccc(NC(=O)CCNC(=O)C2CCN(S(=O)(=O)c3ccccc3)CC2)cc1OC	none (no result: B2AR arrestin)
CC12CCCC(CC(=O)O)(C1)NC(=O)C2 (stereo unspecified)	none (no result: B2AR arrestin)
O=C(CCl)NC1(C(=O)O)CCCC1	none (no result: B2AR arrestin)
O=C(/C=C/c1ccco1)NCC1OCCc2ccccc21 (stereo unspecified)	EPAC1 antagonist 56µM
c1ccc(C2=NN(c3ccccc3)CC2)cc1	none
COc1cc(NC(=O)c2ccnc(N)c2)cc(C(=O)Nc2cccc(C(F)(F)F)c2)c1	EPAC1 antagonist 71µM
CCCC(=O)N1CCC1(C)C(=O)NS(=O)(=O)c1cccc(F)c1 (stereo unspecified)	none (no result: B2AR arrestin)
Cc1ccc2oc(=O)c(/C=C(\O)c3ccccc3)nc2c1	EPAC2 ag 89µM
O=C(CSc1ncnc2[nH]ncc12)Nc1cccc(Oc2ccccc2)c1	EPAC1 agonist 89µM, EPAC2 ag 32µM, EPAC1 antagonist inconclusive
O=c1oc2ccc(Cl)cc2nc1/C=C(\O)c1cccs1	EPAC2 ag 100µM
CCOc1ccc(C(=O)OCC(=O)NCC2CCCO2)cc1 (stereo unspecified)	none
C[C@H](CO)N1C[C@H](C)[C@H](CN(C)C(=O)Nc2ccc(C(C)(C)C)cc2)OCc2cnnn2CCCC1=O	none (no result: B2AR arrestin)
CSC1=NSC2=NC(=O)/C(=C\c3cccs3)C(=N)N12	none
CCCCCOc1ccc(C(=O)CCC(=O)NC(C)c2ccc(S(N)(=O)=O)cc2)cc1 (stereo unspecified)	EPAC2 antagonist inconclusive
CC(C)CCNC(=O)CN(Cc1ccco1)C(=O)CCC(=O)Nc1nccs1	none
CC1(C)CC(=O)C2=C(C1)c1c(ccc3ccccc13)NC2c1ccc(C(=O)O)cc1 (stereo unspecified)	none

Screening data: PubChem BioAssay, National Center for Advancing Translational Sciences (NCATS)
